Data on eight compounds can be found in PubChem BioAssay (NCI).

Molecules are shown by their SMILES. Compounds without any hit were thinned out: in the full panel of roughly 83,000, 20% have a hit.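 Cell lines were cultured in 96-well plates, exposed to a single compound concentration, and assessed for percent growth 48 hours later.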 Values without a mark were called inactive. Active and inactive are the calls of the source. The calls were made as follows: active = growth percent below 10; inactive = the rest.

Holding throughout (assay): NCI-60 one-dose screen, 48 h (100 = growth as untreated, 0 = no growth, -100 = all killed)
Holding throughout (conditions): 10 µM unless noted

In assay [1] the test system is DU-145 prostate.
Assay [2] has as its system K-562 leukemia.
In assay [3] the test system is MALME-3M melanoma.
In assay [4] the test system is MDA-MB-231 breast.
For assay [5], the system named is RXF 393 renal.
Assay [6] concerns SF-268 CNS.
Assay [7] deals with SF-295 CNS.
In assay [8] the test system is SF-539 CNS.
For assay [9], the system named is UACC-257 melanoma.
Assay [10] relates to M14 melanoma.
The subject of assay [11] is HCT-15 colon.
For assay [12], the system named is HT29 colon.
Assay [13] concerns SNB-75 CNS.
Assay [14] concerns SNB-19 CNS.
Assay [15] relates to U251 CNS.
Assay [16] relates to SK-MEL-5 melanoma.
Assay [17] concerns UACC-62 melanoma.
Assay [18] deals with LOX IMVI melanoma.
Assay [19] relates to SK-MEL-28 melanoma.
For assay [20], the system named is PC-3 prostate.

`CCN1C(=S)N(c2ccccc2)C2C1NN=c1s/c(=C3\C(=O)N(C(C)C)c4ccccc43)c(=O)n12` (stereo unspecified): the growth is 58% in assay [1]; 87.2% in assay [2]; 60.7% in assay [3]; 36.5% in [4]; 107% in assay [5]; 95.8% in assay [6]. Further, the growth in assay [7] was 98.9%; in assay [8], 10.4%; in assay [9], 92.7%; in [10], 81.8%; in assay [11], 93.3%; in assay [12], 69.6%. Moreover, the growth was 61% in [13]; 81.9% in assay [14]; 64.6% in [15]; 92.1% in [16]; 83.5% in [17]; 47.5% in assay [18]. Further, in assay [19], the growth was 102%.

Consider `CCOC(=O)c1nn(-c2ccc(S(N)(=O)=O)cc2)c2nc(C)cc(=O)n12`, for which the growth in assay [1] is 108%; in [2], 102%; in assay [3], 106%; in [4], 102%; in assay [5] it was 104%; in [6], 103%. The growth in assay [7] is 103%; in assay [8], 97.8%; in [9], 112%; in assay [10] it was 104%; in [11], 108%; in assay [12], 109%. Further, the growth in assay [13] is 94.8%; in assay [14], 98.8%; in [15], 99%; in assay [16], 106%; in assay [17], 99.6%; in [18], 96.2%. For the same compound, in [19], the growth was 119%.

On to `Cc1ccc(Nn2c(SCC(=O)Nc3nc(-c4ccccc4)cs3)nc(C)c2C)cc1`, for which the growth in [1] is 83.4%; in assay [2], 37.7%; in [3], 92%; in assay [4] it was 46%; in assay [5] it was 61.5%; in assay [6], 81.7%. Moreover, the growth in [7] is 46.1%; in assay [8] it was 73.7%; in assay [9], 54.1%; in assay [10] it was 77%; in [11], 67.2%; in assay [12] it was 56.1%. Besides, the growth in assay [13] is 24.4%; in assay [14] it was 74.3%; in [15], 49.3%; in assay [16], -66.7% (active); in assay [17], 51.8%; in assay [18], 51.9%. The growth in assay [19] was 82.8%.

Take `O=c1c2ccccc2n2cnc3ccc(Cl)c1c32`: the growth is 62.8% in assay [1]; 97.2% in assay [2]; 90.7% in assay [3]; 90.7% in assay [4]; 69.8% in [5]; 86.9% in assay [6]. The growth in assay [7] is 85.9%; in assay [8] it was 88.4%; in [9], 95.7%; in assay [10], 83.9%; in assay [11], 66.4%; in [12] it was 73.4%. Moreover, the growth is 100% in [13]; 83.8% in assay [14]; 78.4% in assay [15]; 77% in assay [16]; 64.6% in assay [17]; 62.8% in assay [18]. For the same compound, the growth in [19] was 92.2%.

For the compound `COC(=O)c1c2c(c(C)[n+]([O-])c1C)C(=O)C(NCc1cccc(OC)c1)=CC2=O`, the growth in [1] is 54.8%; in [2] it was 13.7%; in assay [3], -89.9% (active); in assay [4] it was 5.97% (active); in [5] it was 38.7%; in [6] it was 36.8%. Besides, the growth in assay [7] is 69.9%; in assay [8] it was 11.4%; in assay [9], -25.5% (active); in assay [10], 12.9%; in assay [11] it was 11.9%; in [12], 11.4%. Further, the growth was 132% in assay [13]; 19.2% in assay [14]; -1.83% (active) in [15]; -54.8% (active) in [16]; -13.3% (active) in assay [17]; 22% in assay [18]. In addition, in assay [19], the growth was 86.6%.

For `CC(=O)/C(=C\c1c(-c2ccccc2)[nH]c2ccccc12)S(C)(=O)=O`, the growth in assay [1] was 13.2%; in assay [2], -25.7% (active); in [3] it was 32.9%; in [4] it was 32.3%; in assay [5], -5.08% (active); in assay [6], 41.6%. The growth in [7] was 3.77% (active); in assay [8], -34.8% (active); in assay [9], 59.8%; in assay [10], 3.01% (active); in [11], 19.3%; in assay [12], 4.54% (active). Moreover, the growth was -28.8% (active) in assay [13]; 23.2% in assay [14]; 15.3% in assay [15]; 21.6% in [20]; -6.28% (active) in assay [16]; 33.1% in assay [18]. Also, the growth in assay [19] is 34.4%.

For `CCOC(=O)C1=C(c2ccccc2)N=C2SC=C(c3ccc(Cl)cc3)N2C1c1ccc(Br)cc1` (stereo unspecified), the growth is 90.3% in assay [1]; 84.1% in assay [2]; 87.4% in assay [3]; 68.5% in [4]; 68.6% in assay [5]; 77% in assay [6]. Further, the growth is 88.7% in [7]; 94.9% in [8]; 79% in [9]; 83.7% in assay [10]; 80.8% in [11]; 82.2% in [12]. For the same compound, the growth is 81.7% in [13]; 85.4% in assay [14]; 85.8% in assay [15]; 67.7% in [16]; 67.7% in assay [17]; 84.8% in assay [18]. Further, the growth in [19] is 98.3%.

Regarding `c1ccc(-c2oc(-c3ccccc3)c(CN3CCCCC3)c2CN2CCCCC2)cc1`, the growth in assay [1] was 57.7%; in assay [2], 7.49% (active); in assay [3], -12.5% (active); in assay [4] it was 29.6%; in assay [5] it was 2.14% (active); in assay [6], 57.9%. In addition, the growth in assay [7] is 37.3%; in assay [8] it was 46.7%; in assay [9], 15.8%; in assay [10], 1.67% (active); in assay [11], 19.4%; in assay [12], 10.9%. Further, the growth in assay [13] was 55.6%; in assay [14], 44.5%; in assay [15], 25.2%; in assay [16] it was -87% (active); in assay [18], 22.3%; in assay [19], 10.1%.
